Data taken from PubChem BioAssay (NCI).
This is part of a sample that, as a whole, favours compounds with a hit. Of some 83,000 tested, about 20% had one in any assay.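 The test compound was applied at a single concentration to cells in 96-well plates for 48 hours, and percent growth was recorded.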 A number with no mark means an inactive call. Activity calls are given as the source filed them. Rule for the calls: active = growth percent below 10; inactive = the rest.

Columns and labels:
Test in all cases: NCI-60 one-dose screen, 48 h (100 = growth as untreated, 0 = no growth, -100 = all killed)
Details in all cases: 10 µM unless noted
BT-549 breast = tested on: BT-549 breast
MDA-MB-435 melanoma = tested on: MDA-MB-435 melanoma
SW-620 colon = tested on: SW-620 colon
MCF7 breast = tested on: MCF7 breast
HCT-116 colon = tested on: HCT-116 colon
HCC-2998 colon = tested on: HCC-2998 colon
KM12 colon = tested on: KM12 colon
T-47D breast = tested on: T-47D breast

SMILES	growth (BT-549 breast)	growth (MDA-MB-435 melanoma)	growth (SW-620 colon)	growth (MCF7 breast)	growth (HCT-116 colon)	growth (HCC-2998 colon)	growth (KM12 colon)	growth (T-47D breast)
O=C(Oc1cccnc1)c1ccsc1Nc1ccnc(C(F)(F)F)c1	45%	82.6%	21%	58.2%	9.98% (active)	114%	41%	–
O=C(CCCCC(=O)N/N=C\c1ccccc1O)N/N=C\c1ccccc1O	38.4%	–	34.2%	27.5%	25.5%	21.4%	33.6%	35.5%
CCCCCCCCCCCCC[N+](C)(C)Cc1ccccc1	-72.9% (active)	-73.6% (active)	-37.6% (active)	–	-89.9% (active)	-80.5% (active)	-93.6% (active)	15.1%
NC(=O)c1cc(Br)ccc1NC(=O)/C=C/c1ccccc1	90.1%	-7.27% (active)	29.1%	19.9%	–	64.4%	20.7%	36.4%
COc1ccc(C(=O)c2sc3nc(C)cc(C)c3c2N)cc1OC	93.2%	91.8%	99.5%	84%	87%	99.1%	94.3%	–
O=C1c2c(O)cc(O)cc2-c2c(-c3ccc(O)cc3)oc3cc(O)cc1c23	50.8%	52.9%	45.3%	33.2%	–	–	58.3%	8.47% (active)
CC1(C)CC[C@]2(C(=O)Nc3ccccn3)CC[C@]3(C)C(=CC[C@@H]4[C@@]5(C)C/C(=C/c6cccnc6)C(=O)C(C)(C)[C@@H]5CC[C@]43C)[C@H]2C1	42.2%	38.3%	33.9%	11.4%	–	40.4%	40.1%	12.8%
c1ccc(-c2cc3n4c(-c5ccccc5)nn(-c5ccccc5)c4cnc-3n2)cc1	–	60.4%	52.2%	50.6%	–	83.9%	70.6%	54.2%
C(=C\c1nccc2c1[nH]c1ccccc12)/c1ccccc1	10.9%	-38.9% (active)	14.8%	8.84% (active)	–	–	15.6%	29.8%
CC[C@@H]1O[C@H](O[C@@H](c2cnc[nH]2)[C@H](NC(=O)c2nc([C@H](CC(N)=O)NC[C@@H](N)C(N)=O)nc(N)c2C)C(=O)N[C@H](C)[C@H](O)[C@H](C)C(=O)N[C@@H](C(=O)NCCc2nc(-c3nc(C(=O)NCCCCN=C(N)N)cs3)cs2)[C@@H](C)O)[C@H](O[C@@H]2O[C@H](CO)[C@H](O)[C@H](OC(N)=O)[C@@H]2O)[C@H](C)[C@@H]1C	78.3%	81.9%	68.1%	–	37%	69.7%	57.9%	57.4%
C=C1c2nc3ccccc3n2C=C(c2ccc(OC)cc2)N1Cc1ccccc1	–	95.1%	88.7%	86.3%	73.7%	82.1%	98.5%	59.9%
CC(C)n1c(/C=C/[C@@H](O)C[C@@H](O)CC(=O)O)c(-c2ccc(F)cc2)c2ccccc21	60.6%	55.8%	72.9%	–	22.1%	77.7%	87.5%	72.7%
Cn1ccnc1C(=O)/C=C/c1ccccc1	–	10.8%	5.92% (active)	2.27% (active)	9.05% (active)	–	-20.6% (active)	18.4%
Cn1ncc2c(=O)nc3c(-c4ccccc4)n[nH]n3c21	–	101%	107%	92.8%	–	99.2%	113%	95.6%
C#CCOc1ccc2ncnc(Nc3cccc(CNC(=O)CCl)c3)c2c1	47.7% [8.25 µM]	49.6% [8.25 µM]	30.4% [8.25 µM]	30.4% [8.25 µM]	–	99% [8.25 µM]	63.2% [8.25 µM]	29.6% [8.25 µM]
NC(=O)c1cc(Cl)ccc1NC(=O)/C=C/c1ccccc1	–	-13.3% (active)	26.1%	10.9%	29.2%	60.1%	9.48% (active)	14.9%
Clc1ccc2c(NCCCNc3nc(-n4ccnc4)nc4ccccc34)ccnc2c1	82.8%	92.6%	89.8%	76.5%	88.3%	106%	88.5%	–

SMILES	growth (BT-549 breast)	growth (MDA-MB-435 melanoma)	growth (SW-620 colon)	growth (MCF7 breast)	growth (HCT-116 colon)	growth (HCC-2998 colon)	growth (KM12 colon)	growth (T-47D breast)
O=C(CCN1C(=O)/C(=C/c2ccc(Cl)cc2)SC1=S)NCCCN1CCOCC1	106%	98.9%	100%	90.1%	–	105%	104%	90.8%
COc1ccc(CN2c3ccccc3Sc3ccccc32)cc1O	54.5%	0.932% (active)	31%	26%	–	–	17.6%	27.5%
COc1ccc(S(=O)(=O)N2CCCCC2)cc1NC(=O)c1[nH]c(C)c2c1CCCCC2=O	50.1%	21.7%	54%	12.3%	–	15.8%	24.9%	15.2%
CC(C)CSc1nc(N)nc2c1ncn2C1OC(CO)C(O)C1O (stereo not given)	–	91%	94.4%	99.5%	–	102%	96.7%	106%
COc1ccc(NC2=C(Sc3nc(C)cc(C)n3)C(=O)N(Cc3ccccc3)C2=O)cc1Cl	65.4% [30 µM]	86.6% [30 µM]	88.7% [30 µM]	48.4% [30 µM]	–	–	99.2% [30 µM]	41.9% [30 µM]
CC(C)CC1C(=O)N2CCC[C@H]2C2(O)O[C@](NC(=O)C3C=C4c5cccc6[nH]c(Br)c(c56)C[C@H]4N(C)C3)(C(C)C)C(=O)N12 (stereo not given in full)	–	62.8%	52.3%	39.7%	36.1%	89.1%	40.3%	47.2%
CCCSc1ccc2nc(NC(=O)OC)[nH]c2c1	45.5%	-51% (active)	24%	–	15.5%	-4.45% (active)	14%	57.4%
CC[C@H]1OC(=O)[C@H](C)[C@@H](O[C@H]2C[C@@](C)(OC)[C@@H](O)[C@H](C)O2)[C@H](C)[C@@H](O[C@@H]2O[C@H](C)C[C@H](N(C)C)[C@H]2O)[C@](C)(O)C[C@H](C)CN(C)[C@H](C)[C@@H](O)[C@]1(C)O	98.4%	96.9%	84.2%	–	90.3%	95.9%	95.4%	108%
COc1ccc(SC2c3ccc(C)cc3Oc3nc(N)c(C#N)c(N)c32)cc1 (stereo not given)	-72.9% (active)	-69.6% (active)	-65.2% (active)	-48.6% (active)	-64.4% (active)	-78.9% (active)	3.92% (active)	–
COc1cc(-c2nc(C(=O)NCC(=O)NO)nn2-c2ccc(Cl)cc2)cc(OC)c1OC	105%	100%	97.1%	92.2%	–	–	95.9%	88.2%
CC(=O)O[C@H]1[C@@H]2OC(=O)C(CSc3ccccc3)[C@@H]2C[C@H]2O[C@]2(C)CC/C=C(\C)CCC[C@@H]1C (stereo not given in full)	–	25.8%	-20.7% (active)	10.6%	-36.7% (active)	80.7%	51.5%	38.3%
CCCCCCN(CCCCCC)C(=N)c1ccnc2ccccc12	73.8%	61.8%	59.8%	–	31.2%	-59.9% (active)	71.1%	88.1%
O=C1Nc2ccc(Br)cc2C12Oc1ccccc1C1CC(c3ccc(F)cc3)=NN12 (stereo not given)	91.8%	99.8%	99%	83.5%	–	97.8%	86.3%	85.9%
CC(C)c1c(C(=O)c2ccccc2)c(-c2ccccc2)c(-c2ccc(F)cc2)n1CC[C@@H](O)C[C@@H](O)CC(=O)O	70.2%	68.9%	76.2%	–	47.4%	85.6%	91%	91.4%
COc1ccc2c(c1)CC/C(=C\c1cncc(Br)c1)C2=O	95.7%	82.7%	42.6%	39.3%	–	–	63.7%	66.1%
O=c1cc(CSc2nnc(SCc3cc(=O)oc4c3ccc3ccccc34)o2)c2ccc3ccccc3c2o1	107%	112%	98.1%	93.7%	104%	101%	–	–
